Experimental data published in PubChem BioAssay (NCATS).
Records with an inconclusive call do not appear. The source made the active and inactive calls. The call rests on the fitted dose curve; in most records, active means well fitted curve in the direction sought with a large enough effect; inconclusive means small, poorly fitted or top-dose-only effect, or another doubt; inactive means no such curve, though single readings can be large; an effect the other way counts as inactive or inconclusive.

Columns and labels:
[1] = test system: HACAT; assay: qHTS assay to identify novel small-molecules to repurpose for Merkel cell carcinoma treatment (AID 1296009); details: MCC and control cell lines, CellTiter-Glo viability, 72 h; at 44.8 µM (top of the series) unless noted; further: nearly all actives have a fitted effect of over 60% in size
How it was run: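 72 hr, 37 degree celsius; NPC 8-pt / MIPE 11-pt dose response; compound pinned in DMSO; CellTiter-Glo, 10 min RT, luminescence; normalized to no-cell and DMSO controls.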

[2] = test system: C33A; assay: Primary qHTS to identify gynecologic anti-cancer compounds using libraries of approved drugs and bioactive compounds (AID 1345084); details: Gynecologic cancer cell panel viability, ATPlite luminescence, 48 h; series mostly up to 57.5 µM; further: on the % scale 0 is the no-effect control and ±100 the full control effect; nearly all actives have a fitted effect of over 55% in size
How it was run: (§1)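 Measured: luminescence after ATPlite addition (15 min, RT). Exposure: 48 h, 37 C, 5% CO2.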

[3] = test system: CAOV3; assay: as above; details: Gynecologic cancer cell panel viability, ATPlite luminescence, 48 h; series mostly up to 57.5 µM
How it was run: as §1

[4] = test system: CASKI; assay: as above; details: Gynecologic cancer cell panel viability, ATPlite luminescence, 48 h; series mostly up to 57.5 µM
How it was run: as §1

[5] = test system: Es-2; assay: as above; details: Gynecologic cancer cell panel viability, ATPlite luminescence, 48 h; series mostly up to 57.5 µM
How it was run: as §1

[6] = test system: HeLa; assay: as above; details: Gynecologic cancer cell panel viability, ATPlite luminescence, 48 h; series mostly up to 57.5 µM
How it was run: as §1

[7] = test system: Hek293T; assay: as above; details: Gynecologic cancer cell panel viability, ATPlite luminescence, 48 h, control line for the selectivity index; series mostly up to 57.5 µM
How it was run: as §1

[8] = test system: JEG-3; assay: as above; details: Gynecologic cancer cell panel viability, ATPlite luminescence, 48 h; series mostly up to 57.5 µM
How it was run: as §1

CSC(=O)OCC1=C[C@@H]2OC(=O)C3=CO[C@@H](O[C@@H]4O[C@H](CO)[C@@H](O)[C@H](O)[C@H]4O)[C@H]1[C@@H]32
inactive: outcome [1] inactive [at 17.4 µM] | Potency [2] | Potency [3] | outcome [4] | Potency [5] | Potency [6] | Potency [7] | Potency [8]

COCC1OC(OC(C)(C)C2CCC3(C)C=C(C4CCC5C4(C)CC(O)C4OC(C(C)(C)O)CCC45C)CCC3O2)C(NC(C)=O)C(O)C1O (stereo unspecified)
inactive: outcome [1] inactive [at 17.4 µM] | Potency [2] | Potency [3] | outcome [4] | Potency [5] | Potency [6] | Potency [7] | Potency [8]

CC(C)CC(=O)NCCn1cc(C(=O)O)c(=O)cc1C(O)c1ccccc1 (stereo unspecified)
inactive: outcome [1] | Potency [2] | Potency [3] | outcome [4] | Potency [5] | Potency [6] | Potency [7] | Potency [8]

CC(C)c1c(NC(=O)Nc2ccc(Cl)cc2)c(=O)n(-c2ccccc2)n1C
inactive: outcome [1] | Potency [2] | Potency [3] | outcome [4] | Potency [5] | Potency [6] | Potency [7] | Potency [8]

CC1(C(=O)O)CCCC2(C)C3CCC4CC3(CCC12)CC4(O)CO (stereo unspecified)
inactive: outcome [1] | Potency [2] | Potency [3] | outcome [4] | Potency [5] | Potency [6] | Potency [7] | Potency [8]

CC1CCC2C(C)(C)C(O)C(O)CC2(C)C12Cc1c(O)cc(CO)c(C=O)c1O2 (stereo unspecified)
inactive: outcome [1] inactive [at 17.4 µM] | Potency [2] | Potency [3] | outcome [4] | Potency [5] | Potency [6] | Potency [7] | Potency [8]

COC(=O)C1=CO[C@@H](O[C@@H]2O[C@H](CO)[C@@H](O)[C@H](O)[C@H]2O)[C@@H]2[C@@H](CO)[C@@H](O)C(O)[C@H]12 (stereo partly specified)
inactive: outcome [1] inactive [at 17.4 µM] | Potency [2] | Potency [3] | outcome [4] | Potency [5] | Potency [6] | Potency [7] | Potency [8]

COc1cc(/C=C/C(=O)OC[C@H]2O[C@@H](OC3OC=C(C(=O)O)C4C(O)CC(C)(O)C34)[C@H](O)[C@@H](O)[C@@H]2O)cc(OC)c1O (stereo partly specified)
inactive: outcome [1] inactive [at 17.4 µM] | Potency [2] | Potency [3] | outcome [4] | Potency [5] | Potency [6] | Potency [7] | Potency [8]

Cc1nc2ccccc2c(-c2ccc3c4c(ccnc24)CCO3)c1[C@H](OC(C)(C)C)C(=O)O
inactive: outcome [1] | Potency [2] | Potency [3] | outcome [4] | Potency [5] | Potency [6] | Potency [7] | Potency [8]

COc1ccc(-n2c(SCC#N)nc3sc4c(c3c2=O)CCCC4)cc1
inactive: outcome [1] | Potency [2] | Potency [3] | outcome [4] | Potency [5] | Potency [6] | Potency [7] | Potency [8]

CCC[C@H](N[C@@H](C)C(=O)N1[C@H](C(=O)O)C[C@@H]2CCCC[C@@H]21)C(=O)O
inactive: outcome [1] | Potency [2] | Potency [3] | outcome [4] | Potency [5] | Potency [6] | Potency [7] | Potency [8]

CC1CCCCCCCc2cc(O)cc(O)c2C(=O)O1 (stereo unspecified)
inactive: outcome [1] | Potency [2] | Potency [3] | outcome [4] | Potency [5] | Potency [6] | Potency [7] | Potency [8]

CC1=C2C[C@H]3OC(=O)[C@H](O)[C@@]4(O)[C@@H](C)[C@@H](O)[C@H](O)C([C@@]2(C)[C@H](O)[C@@H](O)C1)[C@@]34C (stereo partly specified)
inactive: outcome [1] | Potency [2] | Potency [3] | outcome [4] | Potency [5] | Potency [6] | Potency [7] | Potency [8]

COc1cc(O)cc2c1C(=O)OC(C)CCCCCCC2 (stereo unspecified)
inactive: outcome [1] | Potency [2] | Potency [3] | outcome [4] | Potency [5] | Potency [6] | Potency [7] | Potency [8]

CC(C)c1ccc2c(c1)C(O)CC1C(C)(CO)CCCC21C (stereo unspecified)
inactive: outcome [1] | Potency [2] | Potency [3] | outcome [4] | Potency [5] | Potency [6] | Potency [7] | Potency [8]

C=CC1(C)CC2CCC3C(C)(C(=O)O)CCCC3(C)C2=CC1=O (stereo unspecified)
inactive: outcome [1] | Potency [2] | Potency [3] | outcome [4] | Potency [5] | Potency [6] | Potency [7] | Potency [8]

N[C@@H](CC(=O)Nc1ccc(Oc2cc(F)c(F)cc2Br)cc1)C(=O)O
inactive: outcome [1] | Potency [2] | Potency [3] | outcome [4] | Potency [5] | Potency [6] | Potency [7] | Potency [8]

C=C(C)[C@@H]1CC[C@]2(C)CC[C@]3(C)C(CCC4[C@@]5(C)CC[C@H](O)C(C)(C)C5CC[C@]43C)C12 (stereo partly specified)
inactive: outcome [1] inactive [at 17.4 µM] | Potency [2] | Potency [3] | outcome [4] | Potency [5] | Potency [6] | Potency [7] | Potency [8]

C=Cc1ccc(O[C@@H]2O[C@H](CO[C@@H]3O[C@@H](C)[C@H](O)[C@@H](O)[C@H]3O)[C@@H](O)[C@H](O)[C@H]2O)cc1
inactive: outcome [1] inactive [at 17.4 µM] | Potency [2] | Potency [3] | outcome [4] | Potency [5] | Potency [6] | Potency [7] | Potency [8]

CC1(C)Oc2ncnc(N)c2N=C1c1ccc(C2CCC(CC(=O)O)CC2)cc1 (stereo unspecified)
inactive: outcome [1] | Potency [2] | Potency [3] | outcome [4] | Potency [5] | Potency [6] | Potency [7] | Potency [8]

N#Cc1cc(-c2n[nH]c(-c3ccncc3)n2)ccn1
inactive: outcome [1] | Potency [2] | Potency [3] | outcome [4] | Potency [5] | Potency [6] | Potency [7] | Potency [8]

NC(=O)c1ccc(F)c2c1C[C@@H](N(C1CCC1)C1CCC1)CO2
inactive: outcome [1] | Potency [2] | Potency [3] | outcome [4] | Potency [5] | Potency [6] | Potency [7] | Potency [8]

Cc1oc(S(=O)(=O)N2CCCCC2)cc1NC(=O)Nc1ccccc1
inactive: outcome [1] | Potency [2] | Potency [3] | outcome [4] | Potency [5] | Potency [6] | Potency [7] | Potency [8]

COc1ccc(/C=C/C(N)=O)cc1OC
inactive: outcome [1] | Potency [2] | Potency [3] | outcome [4] | Potency [5] | Potency [6] | Potency [7] | Potency [8]

Cc1ncc(NC(=O)c2ccc(CN3CCN(C)CC3)c(C(F)(F)F)c2)cc1Nc1nccc(-c2cccnc2)n1
inactive: outcome [1] | Potency [2] | Potency [3] | outcome [4] | Potency [5] | Potency [6] | Potency [7] | Potency [8]

CC(C)c1ccc2c(c1)C(O)CC1C(C)(C(=O)O)CCCC21C (stereo unspecified)
inactive: outcome [1] | Potency [2] | Potency [3] | outcome [4] | Potency [5] | Potency [6] | Potency [7] | Potency [8]

Cc1cc(-c2nncc3c(C(C)(C)C)c(OCc4ncnn4C)nn23)no1
inactive: outcome [1] | Potency [2] | Potency [3] | outcome [4] | Potency [5] | Potency [6] | Potency [7] | Potency [8]

CC12CC34CC(O)C5C(CO)(CO)CC(=O)CC5(C)C3CC1C2C4 (stereo unspecified)
inactive: outcome [1] | Potency [2] | Potency [3] | outcome [4] | Potency [5] | Potency [6] | Potency [7] | Potency [8]

COc1cc(O)cc(C)c1C(=O)OC1C(CO)OC(n2ccc(=O)[nH]c2=O)C1OC(C)=O (stereo unspecified)
inactive: outcome [1] inactive [at 17.4 µM] | Potency [2] | Potency [3] | outcome [4] | Potency [5] | Potency [6] | Potency [7] | Potency [8]

Cc1cc(OCCN2CCOCC2)nn1-c1ccc2ccccc2c1
inactive: outcome [1] | Potency [2] | Potency [3] | outcome [4] | Potency [5] | Potency [6] | Potency [7] | Potency [8]

CC(=O)O[C@@H]1CC2C(C)(C)C(=O)C=C[C@]2(C)C2CC[C@]3(C)C(=CC(=O)[C@@H]3c3ccoc3)[C@@]21C (stereo partly specified)
inactive: outcome [1] inactive [at 17.4 µM] | Potency [2] | Potency [3] | outcome [4] | Potency [5] | Potency [6] | Potency [7] | Potency [8]

CCCC(C(=O)O)c1c(C)nc2ccc(Cl)cc2c1-c1ccccc1 (stereo unspecified)
inactive: outcome [1] | Potency [2] | Potency [3] | outcome [4] | Potency [5] | Potency [6] | Potency [7] | Potency [8]

NC1=NC2(c3cc(NC(=O)c4ccc(F)cn4)ccc3F)COCC2CS1 (stereo unspecified)
inactive: outcome [1] | Potency [2] | Potency [3] | outcome [4] | Potency [5] | Potency [6] | Potency [7] | Potency [8]

CCc1nn(CCO)c(CC)c1Oc1cc(C#N)cc(C#N)c1
inactive: outcome [1] | Potency [2] | Potency [3] | outcome [4] | Potency [5] | Potency [6] | Potency [7] | Potency [8]

O=C(N[C@@H]1CC[C@@H](c2cccc(F)c2F)CN(CC(F)(F)F)C1=O)N1CCC(n2c(=O)[nH]c3ncccc32)CC1
inactive: outcome [1] | Potency [2] | Potency [3] | outcome [4] | Potency [5] | Potency [6] | Potency [7] | Potency [8]

C[C@@H]1O[C@@H](O[C@H]2[C@H](O)[C@@H](O[C@@H]3O[C@H](CO)[C@H](O)[C@H](O)[C@H]3O)[C@H](O[C@H]3CC[C@@]4(C)C(CC[C@]5(C)C4CC=C4[C@@H]6CC(C)(C)CC[C@]6(C(=O)O[C@@H]6O[C@H](CO)[C@@H](O)[C@H](O)[C@H]6O)CC[C@]45C)C3(C)C)O[C@@H]2C(=O)O)[C@H](O)[C@H](O)[C@H]1O (stereo partly specified)
inactive: outcome [1] inactive [at 9.27 µM] | activity change, negative = cytotoxicity [2] 1.15% [at 11.6 µM] | activity change, negative = cytotoxicity [3] -1.94% [at 11.6 µM] | activity change, negative = cytotoxicity [4] -5.82% [at 11.6 µM] | activity change, negative = cytotoxicity [5] 2.19% [at 11.6 µM] | activity change, negative = cytotoxicity [6] 1.11% [at 11.6 µM] | activity change, negative = cytotoxicity [7] -2.99% [at 11.6 µM] | activity change, negative = cytotoxicity [8] -3.24% [at 11.6 µM]

C[C@@H]1O[C@@H](O[C@H]2[C@H](O)[C@@H](O)[C@H](OC(=O)[C@]34CCC(C)(C)C[C@H]3C3=CCC5[C@@]6(C)CC[C@H](O[C@@H]7O[C@H](C(=O)O)[C@@H](O)[C@H](O)[C@H]7O)C(C)(C)C6CC[C@@]5(C)[C@]3(C)CC4)O[C@@H]2CO)[C@H](O)[C@H](O)[C@H]1O (stereo partly specified)
inactive: outcome [1] inactive [at 9.27 µM] | activity change, negative = cytotoxicity [2] -8.12% [at 11.6 µM] | activity change, negative = cytotoxicity [3] -25.2% [at 11.6 µM] | activity change, negative = cytotoxicity [4] 5.01% [at 11.6 µM] | activity change, negative = cytotoxicity [5] -1.51% [at 11.6 µM] | activity change, negative = cytotoxicity [6] -21.7% [at 11.6 µM] | activity change, negative = cytotoxicity [7] 10.3% [at 11.6 µM] | activity change, negative = cytotoxicity [8] -2.05% [at 11.6 µM]
